An excerpt weighted towards active compounds, which were near 11% of everything screened.
PLK1 PBD inh: qHTS for Inhibitors of PLK1-PDB (polo-like kinase 1 - polo-box domain): Primary Screen; 360,000 tested, 2.8% active; Plk1 PBD binding of FITC phosphopeptide, fluorescence polarization; Serine/threonine-protein kinase PLK1 (Homo sapiens), P53350; Potency, µM, inactives show max response, negative = inhibition, hits mostly inhibitors; note: series mostly up to about 57 µM; % is set by controls: 0 for no effect and ±100 for the full control effect; nearly all actives have a fitted effect of over 65% in size
HP1b binding inh: HTS for Inhibitors of HP1-beta Chromodomain Interactions with Methylated Histone Tails. Chromobox protein homolog 1 (Homo sapiens), P83916. Potency, µM (doses to about 114 µM), inactives show at the highest dose activity change, negative = inhibition, hits mostly inhibitors. 390,000 tested, 0.56% active. AlphaScreen HP1-beta / biotin-H3K9me3 peptide binding; note: nearly all actives have a fitted effect of over 70% in size
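HP1-beta protein (50 nM final) preincubated 30 min at room temperature with biotinylated H3(1-18)K9me3 peptide (50 nM) in PBS pH 7.4, 0.01% Tween-20, then compound added for 30 min. AlphaScreen streptavidin donor/nickel chelate acceptor beads (10 ug/mL final), 30 min dark, luminescence read.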
JMJD2A Tudor: qHTS Assay for Inhibitors of JMJD2A-Tudor Domain. Lysine-specific demethylase 4A (Homo sapiens), O75164. AlphaScreen JMJD2A-Tudor / H3K4me3 peptide binding. Potency, µM (highest dose often 114 µM), without a hit: at the highest dose activity change, negative = inhibition, usual class: inhibitors. 390,000 tested, 4.4% active; note: % is set by controls: 0 for no effect and ±100 for the full control effect; nearly all actives have a fitted effect of over 50% in size
BAZ2B block: qHTS Assay for Inhibitors of BAZ2B. Bromodomain adjacent to zinc finger domain protein 2B (Homo sapiens), Q9UIF8. AlphaScreen BAZ2B-H3K14Ac peptide displacement. Potency, µM (highest dose often 114 µM), inactives show at the highest dose activity change, negative = inhibition, actives largely listed as inhibitors. 360,000 tested, 4.4% active. AID 504333, 2011; note: % is set by controls: 0 for no effect and ±100 for the full control effect; nearly all actives have a fitted effect of over 60% in size
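Protein-peptide AlphaScreen: BAZ2B 50 nM, b-H3K14Ac 50 nM, 1x PBS pH 7.4 + 0.01% Tween-20. Preincubation 30 min RT; cpd 30 min RT (top 110 uM); beads 20 min RT, light-protected.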
VDR inh: Inhibitors of the vitamin D receptor (VDR): qHTS; 400,000 tested, 0.93% active; Potency, µM, for inactives: max response, negative = inhibition, usual class: inhibitors; AID 504847, 2011; VDR-SRC2-3 peptide fluorescence polarization, 2 h; note: % is set by controls: 0 for no effect and ±100 for the full control effect
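FP read-out; VDR + SRC2-3 coactivator peptide; 23 nl compound by pintool; 2 h RT incubation; reagents held at 4 deg C, protected from light.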
G9a block: qHTS Assay for Inhibitors of Histone Lysine Methyltransferase G9a; Potency, µM (top dose mostly 102 µM), for inactives: at the highest dose activity, negative = inhibition, usual class: inhibitors; 350,000 tested, 8.8% active; G9a H3K9 monomethylation, AlphaScreen, 2 h; Histone-lysine N-methyltransferase EHMT2 (Homo sapiens), Q96KQ7; note: % is set by controls: 0 for no effect and ±100 for the full control effect; nearly all actives have a fitted effect of over 75% in size
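G9a (20 nM) preincubated 15 min RT with compounds, then 500 nM biotinylated H3K9 peptide and 20 uM SAM added; 2 h RT reaction. Monomethyl-H3K9 product detected by AlphaScreen with anti-H3K9me1 antibody, streptavidin donor and anti-rabbit IgG acceptor beads.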
Active calls of the source: *; i = inactive; ? = inconclusive; / = no result shown; ! = a repeat was not active; [ ] = remark or other dose. Calls come from the whole dose curve; as a rule, active = well fitted curve in the direction sought with a large enough effect; inconclusive = small, poorly fitted or top-dose-only effect, or another doubt; inactive = no such curve, though single readings can be large; an effect the other way counts as inactive or inconclusive. Potency is the fitted concentration of half-maximal effect.

SMILES | PLK1 PBD inh | HP1b binding inh | JMJD2A Tudor | BAZ2B block | VDR inh | G9a block
CCC(=O)OCCNc1cc(SCCC(=O)OC)c2nonc2c1[N+](=O)[O-] | ? | 12.4%[57 µM] | -16.2%[57.1 µM] | -7.8% | ? | 12.6µM*
COc1cc(OC)cc(C(=O)NC(=S)NCc2ccco2)c1 | -5.6% | -0.2% | -33.6% | -7.4% | 0.4% | 44.7µM*
Fc1ccc(-c2n[nH]c(=S)n2/N=C/c2c[nH]c3ccccc23)cc1 | -6.4% | 20.1% | ? | 7.9% | -19.1% | 1.78µM*
CSc1ccc(NC(=O)N2CC=C(n3c(=O)[nH]c4ccccc43)CC2)cc1 | -0.1% | -17.3% | ? | ? | -15.2% | ?
CCOC(=O)c1ccc(NC(=O)c2c(NC(=O)CCC(=O)O)sc3c2CCCCC3)cc1 | 26.7µM* | ? | -34.0% | -31.2% | ? | 31.6µM*
CN(CCC1CCCCO1)C(=O)CCc1nnc(Cc2c[nH]c3ccccc23)o1 (stereo not drawn) | 4.8% | 35.3% | -7.6% | -14.6% | -2.3% | 79.4µM*
Cc1cccc(Cn2cnc3c(oc4ccccc43)c2=O)c1 | / | 0.6% | -18.8% | -1.6% | -2.7% | 11.5%[59 µM]
Cc1nc2nc(NC(=O)c3ccc(Cl)cc3)[nH]n2c(=O)c1Cc1ccccc1 | / | 21.3% | -26.7% | -36.4% | 4.6% | -22.8%[59 µM]
O=C(NCCSc1c(-c2ccc(Br)cc2)[nH]c2ccccc12)c1ccc(S(=O)(=O)N2CCOCC2)cc1 | / | 32.4% | -14.3% | -4.0% | -22.3% | -8.4%[59 µM]
Cc1ccc(S(=O)(=O)N(C)C[C@H]2OCCCC[C@H](C)Oc3ccc(NC(=O)Nc4cccc5ccccc45)cc3C(=O)N([C@@H](C)CO)C[C@H]2C)cc1 | -1.9% | / | / | / | / | /
c1ccc2oc(-c3ccc(Nc4nc(N5CCCC5)nc(N5CCOCC5)n4)cc3)nc2c1 | / | / | / | -1.9% | / | 5.8%
CCn1c(/C=C2/C(=O)N(C)c3ccccc32)nc2ccccc2c1=O | -6.4% | ? | -28.3%[57.1 µM] | 35.5µM* | -9.7% | 50.1µM*
COC(=O)N1CCC2(CCCN(C(c3ccccc3)c3ccccc3)C2)CC1 | / | / | / | / | -19.9% | 3.5%[12.7 µM]
O=C(CSc1nnc(NC2CCCCC2)s1)Nc1ccc(N2CCOCC2)cc1 | -0.3% | 9.0% | -11.4% | -35.1% | 6.2% | 17.5%[59 µM]
Cc1ccc([N+](=O)[O-])cc1S(=O)(=O)Nc1ccc(C(=O)N2CCN(C(=O)c3ccco3)CC2)cc1 | -0.4% | -12.5% | 79.4µM* | ? | -1.4% | -11.3%[2.33 µM]
O=C(NCC1CCCO1)c1cc([N+](=O)[O-])ccc1Cl (stereo not drawn) | 0.0% | 15.2% | 1.4% | 2.4% | -5.3% | 50.1µM*
N#Cc1nc(Cc2cccc3ccccc23)oc1NCCN1CCCCC1 | -18.1% | -9.7% | ? | 79.4µM* | 2.2% | ?
O=C(COc1ccccc1)N1CCN(C(=O)c2ccc([N+](=O)[O-])cc2)CC1 | -0.6% | 46.2% | -26.5% | -7.0% | 8.4% | /
Cc1ccc(OCCOCCOc2cccc3cccnc23)c(Br)c1 | 26.7µM* | ? | -1.4%[57.1 µM] | 9.2% | i | 14.3%
CCn1c(CCNC(=O)c2ccc(Cl)cc2Cl)n[nH]c1=S | -8.8% | 41.4% | 7.08µM* | 9.1% | 6.2% | 39.8µM*
NC(=O)CC(NC(=O)Cc1cccc2ccccc12)c1ccc(N2CCC(N3CCCCC3)CC2)c([N+](=O)[O-])c1 (stereo not drawn) | -10.6% | 35.5% | -27.1% | -36.9% | -19.7% | /
COc1ccc2c(c1)CCc1sc(NC(=O)c3ccc(C)cc3)nc1-2 | -13.0% | 23.4% | -16.3% | -20.3% | -4.4% | 5.9%
CC(=O)NNc1nc(-c2ccc(C)cc2)cs1 | -11.8% | 15.5% | -11.3%[11.4 µM] | -19.1% | 15.2% | 31.6µM*
O=C(Nc1cccc(Cl)c1N1CCCC1)c1cccc(-c2cc3ccccc3oc2=O)c1 | -9.4% | 43.8% | 0.0% | 10.1% | 16.2% | 35.5µM*
FC(F)(F)c1ccccc1-c1nccc(-n2ccnc2)n1 | / | / | / | / | 44.7µM* | -10.1%[0.501 µM]
SMILES | PLK1 PBD inh | HP1b binding inh | JMJD2A Tudor | BAZ2B block | VDR inh | G9a block
CCc1ccc(-n2c(=O)c3c4c(sc3n(Cc3cc(=O)n5c(C)cccc5n3)c2=O)CCC4)cc1 | / | 19.8% | 4.1% | 6.1% | -14.1% | 7.9%[59 µM]
C=CC[C@@H](CC(=O)NCCO)C(=O)N[C@H](COC(=O)[C@H](CC=C)CC(=O)OC(C)(C)C)Cc1c[nH]c2ccccc12 | -9.6% | 61.6% | -8.9% | / | -6.0% | /
Cc1ccc(N2CCN(C(=O)Nc3cccc([N+](=O)[O-])c3)CC2C)cc1 (stereo not drawn) | -8.0% | ? | ? | 56.2µM* | -1.3% | ?
O=C(COc1ccccc1F)Nc1nnc(-c2ccncc2)s1 | -15.0% | 21.2% | 20µM* | -34.0% | 7.8% | 70.8µM*
CCCCCCCCCC1(CC(=O)OCC)SCCN1C(N)=O (stereo not drawn) | -11.5% | / | / | / | / | /
Cc1coc(C)c1C(=O)Nc1ccc2ccccc2c1 | -14.5% | 15.1% | -19.2% | -19.0% | -10.1% | 11.1%
CCOc1ccc(-c2nc(S(=O)(=O)c3ccccc3)c(NCc3cccnc3)o2)cc1 | 0.4% | 5.4% | ? | ? | 6.3% | 44.7µM*
COC(=O)C1=C(CN2CCCc3ccccc32)NC(=O)NC1c1ccc(F)cc1 (stereo not drawn) | -18.8% | 11.2% | ? | ? | -2.1% | 20µM*
Cc1cccc(C)c1-n1c(C)cc(/C=N/NC(N)=S)c1C | -18.3% | -62.9% | 50.1µM* | 44.7µM* | ? | 50.1µM*
CC/C(C)=N/NS(=O)(=O)c1ccc(C)c([N+](=O)[O-])c1 | -4.1% | 15.5% | -9.7% | 2.3% | 12.3% | ?
Cc1noc(NS(=O)(=O)c2ccc(NC(=O)C34CC5CC(C3)CC(n3cnc(Cl)n3)(C5)C4)cc2)c1C | -6.4% | 43.3% | -7.4%[57.1 µM] | -26.0% | -25.7% | -29.9%[59 µM]
C[C@@]12C(=O)Nc3ccc(F)cc3C(=O)N1[C@H]1c3ccccc3OC[C@@H]1[C@@H]2c1ccccc1 | 23.8µM* | -8.3% | ? | / | -18.4% | /
O=C(OCc1cn([C@H]2CN(C(=O)c3cccs3)[C@@H](c3ccc(Cl)cc3)C[C@@H]2O)nn1)c1ccccc1 | -4.9% | / | / | / | / | /
CCc1ccc(C(C)NC(=O)c2ccc(F)cc2)cc1 (stereo not drawn) | 1.1% | 51.1% | 12.1% | -5.0% | 5.5% | 14.8%
CC(C)C[C@H]1CNC(=O)C(=O)N1C[C@H](Cc1ccc(O)cc1)NC(=O)Cc1ccccc1 | -4.0% | / | / | / | / | /
CCCCc1c(CCC)c(=N)c2ccccc2n1C | 0.0% | 35.2% | 89.1µM* | -4.5%[57.1 µM] | -4.5% | 10.8%[59 µM]
CN(C)c1ccc(CNc2ccc3c(c2)ncn3C(C)(C)C)cc1 | -14.4% | 35.5µM* | 14.1µM* | 15.8µM* | -9.0% | 22.4µM*

Screening data (PubChem)
